What was measured:
Settings in all cases: concentration: 1 μM, replicates: in singlicate; n = 1
[1] = system: T1, YES
T1 construct: gene YES1

[2] = system: T2, YSK1
T2 construct: gene STK25

[3] = system: T3, YSK4
T3 construct: gene MAP3K19

[4] = system: ZAK
[5] = system: ZAP70
[6] = system: T4, p38-alpha
T4 construct: gene MAPK14

[7] = system: T5, p38-beta
T5 construct: gene MAPK11

[8] = system: p38-delta
[9] = system: T6, p38-gamma
T6 construct: gene MAPK12
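Note: KINOMEscan kinase panel screen.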

Compound | %Inh [1] [%] | %Inh [2] [%] | %Inh [3] [%] | %Inh [4] [%] | %Inh [5] [%] | %Inh [6] [%] | %Inh [7] [%] | %Inh [8] [%] | %Inh [9] [%]
CC1=C(C(=O)Nc2cc3cn[nH]c3cc2F)C(c2ccc(C(F)(F)F)cc2)CC(=O)N1 (stereo not drawn) [GSK429286] | 17 | 0 | 9 | 9 | 0 | 0 | 0 | 21 | 0
O=C(Nc1n[nH]c2nc(-c3nccs3)c(Br)cc12)C1CC1 [SB-742251] | 16 | 9 | 95.4 | 7 | 0 | 0 | 0 | 20 | 0
CC(C)(C)c1ccc(C(=O)Nc2cn3cc(Cl)ccc3n2)cc1 | 0 | 0 | 5 | 0 | 4 | 0 | 0 | 39 | 10
Cc1cccc(-c2nc(-c3ccc(S(C)(=O)=O)cc3)sc2-c2ccnc(NCCc3ccccc3)c2)c1 | 0 | 11 | 0 | 29 | 9 | 82 | 40 | 12 | 16
Cc1ccc(-c2cc(-c3c[nH]nc3-c3ccccn3)ccn2)cc1 [GW684088] | 17 | 10 | 2 | 0 | 10 | 56 | 0 | 25 | 11
COc1cc2ncn(-c3cc(OCC4CCCO4)c(C(N)=O)s3)c2cc1OC (stereo not drawn) [GSK204607] | 12 | 22 | 53 | 6 | 0 | 0 | 0 | 37 | 0
Cc1c(O)cccc1Nc1ccnc2ccc(C(F)(F)F)cc12.Cl [GW466413] | 20 | 0 | 11 | 1 | 0 | 0 | 0 | 24 | 0
Cl.O=C(Nc1cccc(-c2nn3ncccc3c2-c2ccnc(Nc3cccnc3)n2)c1)c1c(F)cccc1F [GSK312879] | 73 | 0 | 32 | 28 | 0 | 3 | 6 | 24 | 0
C[C@@H]1CCCCN1c1cc(-c2ccc3c(N)n[nH]c3c2)nc(N)n1 [GSK2258759] | 14 | 0 | 0 | 0 | 0 | 80 | 0 | 26 | 0
CN(C)CCN(C)C(=O)c1cc(-c2ccncc2)c(-c2ccc(Cl)c(O)c2)o1.Cl.Cl [SB-710397] | 0 | 0 | 57 | 41 | 35 | 82 | 0 | 51 | 29
COc1ccc(Nc2nccc(-c3cccc(NC(=O)c4cc5cc(F)ccc5[nH]4)c3)n2)cc1 [GSK1229782] | 29 | 31 | 79 | 22 | 0 | 27 | 0 | 45 | 48
Cc1cc(-c2ccc3c(c2)CC[C@@H](N[C@@H](C)c2ccccc2)C3)cnc1N.Cl [GW412617] | 4 | 0 | 100 | 1 | 0 | 0 | 0 | 25 | 0
O=C1NC(=O)C(N2CCc3ccccc32)=C1c1ccccc1Cl [SB-373598] | 10 | 0 | 0 | 17 | 0 | 0 | 35 | 6 | 18
Cl.c1ccc(-c2n[nH]cc2-c2ccnc(-c3ccc(CN4CCOCC4)cc3)c2)nc1 [GW776245] | 0 | 0 | 0 | 13 | 0 | 17 | 23 | 7 | 55
COc1ccc(CNC(=O)NC2CCN(c3ccnc(Nc4cc(OC)c(OC)c(OC)c4)n3)C2)cc1 (stereo not drawn) [GSK1379748] | 0 | 9 | 13 | 5 | 3 | 12 | 0 | 26 | 0
NC(=O)c1nnc2ccccc2c1N | 0 | 2 | 88 | 0 | 0 | 71 | 0 | 0 | 43
Cc1csc(-c2nc(Nc3ccncc3)c3ccccc3n2)n1 [GW869640] | 0 | 0 | 38 | 17 | 18 | 14 | 12 | 0 | 39
O=C(Nc1n[nH]c2nc(-c3nccs3)c(Br)cc12)C1CCCC1 [SB-742609] | 10 | 5 | 62 | 9 | 0 | 0 | 0 | 47 | 0
